Test results published in PubChem BioAssay.
The source made the active and inactive calls.

What was measured:
[1] = optical density shifts of acrAB sulA E. coli – strain DRC41, OD650, 48 h, E. coli filamentation inducer project, primary screen (AID 1152); conditions: higher = more signal, called active from +8 up or from −8 down;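 also: E. coli MC1000 strain DRC41 lacking acrAB efflux pump and sulA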
[2] = probe aLefty1 binding on compound microarray – biochemical, small-molecule microarray, 635/667 nm fluorescence, primary screen (AID 1153); conditions: higher = more signal;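 also: score merges spot fluorescence with signal-to-noise ratio from the scanned slide images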
[3] = plasmodial surface anion channel blockers, osmotic lysis – cell-based, P. falciparum Indochina, OD700, 1 h, primary screen (AID 1154); conditions: P. falciparum Indochina infected RBC osmotic lysis, higher = more signal, called active from +8 up or from −8 down
[4] = plasmodial surface anion channel blockers, osmotic lysis – cell-based, P. falciparum Indochina, OD700, 2 h, primary screen (AID 1155);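 also: lysis reports solute entry through the parasite surface anion channel PSAC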; conditions: P. falciparum Indochina infected erythrocytes, higher = more signal, called active from +8 up or from −8 down
[5] = changes in parasitized red cell lysis, either direction – P. falciparum Indochina, OD700, 3 h, PSAC antagonist project, primary screen (AID 1156); conditions: P. falciparum-infected erythrocytes, osmotic lysis, higher = more signal, called active from +8 up or from −8 down
[6] = plasmodial surface anion channel blockers, osmotic lysis – cell-based, P. falciparum Indochina, OD700, 18 h, primary screen (AID 1157); conditions: P. falciparum Indochina infected erythrocytes, osmotic lysis OD700, 18 h; higher = more signal, called active from +8 up or from −8 down
[7] = S6 kinase pathway phospho-S6 level changes – cell-based, A549, cytoblot, luminescence, serum-stimulated, primary screen (AID 1158); conditions: 5 h, higher = more signal;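 also: serum-stimulated A549 lung adenocarcinoma cells; signal is phosphorylated S6 detected by cytoblot immunostaining with HRP secondary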
[8] = molecular target: NADPH oxidase 2 (Homo sapiens) (UniProt P04839); experiment: compounds shifting NOX2 Amplex Red fluorescence – cell-based, HEK293-NOX2, PMA-stimulated, NOX inhibitor project, primary screen (AID 1159); conditions: 45 min, higher = more signal, called active from +8 up or from −8 down; also: test concentration not given here
[9] = molecular target: NADPH oxidase 4 (Homo sapiens) (UniProt Q9NPH5); experiment: compounds shifting NOX4 Amplex Red fluorescence – cell-based, HEK293-NOX4, tetracycline-induced, NOX inhibitor project, primary screen (AID 1160); conditions: HEK293-NOX4, Amplex Red H2O2 fluorescence, 45 min; higher = more signal, called active from +8 up or from −8 down
[10] = molecular target: NADPH oxidase 5 (Homo sapiens) (UniProt Q96PH1); experiment: compounds shifting NOX5 Amplex Red fluorescence – cell-based, HEK293-NOX5, NOX inhibitor project, primary screen (AID 1161); conditions: HEK293-NOX5, ionomycin, 45 min, higher = more signal
[11] = compound effects on lung adenocarcinoma cell viability – A549, calcein-AM fluorescence, 48 h, basal, profiling panel (AID 1162); conditions: higher = more signal; also: test concentration not given here
[12] = compound effects on differentiated 3T3-L1 adipocyte viability – cell-based, 3T3-L1 adipocytes, calcein-AM fluorescence, 48 h, basal, profiling panel (AID 1163); conditions: 3T3-L1 adipocytes viability, higher = more signal; also: test concentration not given here
[13] = compound effects on hepatocellular carcinoma cell viability – HepG2, calcein-AM fluorescence, 48 h, basal, profiling panel (AID 1164); conditions: higher = more signal; also: test concentration not given here
[14] = compound effects on multiple myeloma cell viability – MM1S, calcein-AM fluorescence, 48 h, basal, profiling panel (AID 1165); conditions: higher = more signal; also: test concentration not given here
[15] = calcein-AM signal in unstimulated myeloma cells – cell-based, calcein-AM fluorescence, 48 h, PK04 Diversity Set, profiling panel (AID 1166); conditions: RPMI8226 myeloma viability, higher = more signal;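 also: cells grown under basal conditions without added stimulus; test concentration not given here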
[16] = JC-1 mitochondrial signal, unstimulated HepG2 cells – cell-based, JC-1 fluorescence, 24 h, 100 nL compound, profiling panel (AID 1167); conditions: HepG2 mitochondrial potential, higher = more signal; also: test concentration not given here
[17] = JC-1 mitochondrial signal, unstimulated adipocytes – cell-based, JC-1 fluorescence, 3T3-L1 adipocytes, 24 h, 100 nL compound, profiling panel (AID 1168); conditions: JC-1 mitochondrial fluorescence, higher = more signal, called active from +8 up or from −8 down; also: test concentration not given here
[18] = JC-1 mitochondrial signal, unstimulated myeloma cells – cell-based, JC-1 fluorescence, RPMI8226, 24 h, 100 nL compound, profiling panel (AID 1169); conditions: JC-1 mitochondrial potential fluorescence, higher = more signal; also: test concentration not given here
[19] = JC-1 mitochondrial signal, unstimulated MM1S myeloma – cell-based, JC-1 fluorescence, 24 h, 100 nL compound, profiling panel (AID 1170); conditions: MM1S mitochondrial potential, higher = more signal; also: test concentration not given here
[20] = resazurin metabolic signal in A549 cells – cell-based, resazurin fluorescence, 24 h, PK04 Diversity Set, profiling panel (AID 1171); conditions: A549 viability, higher = more signal, called active from +8 up or from −8 down; also: test concentration not given here

Chain of NADPH oxidase 4 (Homo sapiens) (Q9NPH5 whole entry, looked up): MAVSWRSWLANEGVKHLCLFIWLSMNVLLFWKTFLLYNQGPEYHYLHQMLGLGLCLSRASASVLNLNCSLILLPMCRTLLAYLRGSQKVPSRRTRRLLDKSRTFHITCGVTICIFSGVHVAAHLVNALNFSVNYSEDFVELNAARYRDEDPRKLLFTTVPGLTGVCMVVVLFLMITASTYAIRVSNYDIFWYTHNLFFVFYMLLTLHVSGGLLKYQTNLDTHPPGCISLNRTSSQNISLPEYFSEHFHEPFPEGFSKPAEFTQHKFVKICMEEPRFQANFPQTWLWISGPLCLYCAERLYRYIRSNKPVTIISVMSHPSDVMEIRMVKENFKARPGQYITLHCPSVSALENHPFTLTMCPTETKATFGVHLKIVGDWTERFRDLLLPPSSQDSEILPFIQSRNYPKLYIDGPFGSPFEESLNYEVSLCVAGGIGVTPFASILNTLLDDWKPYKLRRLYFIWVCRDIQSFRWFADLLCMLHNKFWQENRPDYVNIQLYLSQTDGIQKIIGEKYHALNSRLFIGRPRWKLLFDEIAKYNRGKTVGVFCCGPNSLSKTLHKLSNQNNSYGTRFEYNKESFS
Chain of NADPH oxidase 2 (Homo sapiens) (P04839 whole entry, looked up): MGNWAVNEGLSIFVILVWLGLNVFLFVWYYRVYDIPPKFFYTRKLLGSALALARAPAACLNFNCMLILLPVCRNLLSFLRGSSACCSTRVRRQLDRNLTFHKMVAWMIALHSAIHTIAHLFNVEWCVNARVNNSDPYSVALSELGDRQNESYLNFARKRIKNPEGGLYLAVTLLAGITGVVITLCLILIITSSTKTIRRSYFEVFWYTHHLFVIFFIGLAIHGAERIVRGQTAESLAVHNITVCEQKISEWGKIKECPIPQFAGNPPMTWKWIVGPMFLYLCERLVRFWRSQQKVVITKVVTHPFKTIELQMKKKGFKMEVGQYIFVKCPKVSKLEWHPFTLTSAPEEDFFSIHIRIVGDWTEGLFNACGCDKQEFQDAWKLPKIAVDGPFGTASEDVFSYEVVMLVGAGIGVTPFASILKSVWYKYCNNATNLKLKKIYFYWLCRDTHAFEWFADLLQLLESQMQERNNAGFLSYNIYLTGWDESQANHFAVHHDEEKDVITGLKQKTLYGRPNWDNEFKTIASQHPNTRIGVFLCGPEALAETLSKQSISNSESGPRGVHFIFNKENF
Chain of NADPH oxidase 5 (Homo sapiens) (Q96PH1 whole entry, looked up): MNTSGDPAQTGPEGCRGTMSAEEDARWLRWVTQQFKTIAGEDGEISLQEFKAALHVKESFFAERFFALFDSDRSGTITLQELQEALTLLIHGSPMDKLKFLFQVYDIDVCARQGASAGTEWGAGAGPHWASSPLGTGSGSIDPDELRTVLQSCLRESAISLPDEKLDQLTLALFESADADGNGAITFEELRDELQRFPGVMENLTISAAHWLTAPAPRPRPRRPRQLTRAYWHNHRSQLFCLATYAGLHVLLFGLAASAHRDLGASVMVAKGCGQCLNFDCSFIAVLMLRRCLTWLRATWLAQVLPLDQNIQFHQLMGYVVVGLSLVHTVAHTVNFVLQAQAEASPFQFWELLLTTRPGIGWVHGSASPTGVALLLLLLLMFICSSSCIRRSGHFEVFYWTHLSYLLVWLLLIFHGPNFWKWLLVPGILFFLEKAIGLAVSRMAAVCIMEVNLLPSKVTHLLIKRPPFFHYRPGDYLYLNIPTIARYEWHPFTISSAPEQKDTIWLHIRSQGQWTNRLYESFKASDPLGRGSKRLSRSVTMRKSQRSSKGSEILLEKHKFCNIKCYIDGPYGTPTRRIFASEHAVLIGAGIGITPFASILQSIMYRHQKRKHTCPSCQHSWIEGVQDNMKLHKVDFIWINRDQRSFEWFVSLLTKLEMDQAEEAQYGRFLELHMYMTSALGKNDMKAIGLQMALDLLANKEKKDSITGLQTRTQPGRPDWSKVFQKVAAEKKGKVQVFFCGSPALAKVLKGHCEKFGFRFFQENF

Compound	z-score [1]	composite z-score [2]	z-score [3]	z-score [4]	z-score [5]	z-score [6]	z-score [7]	z-score [8]	z-score [9]	z-score [10]	z-score [11]	z-score [12]	z-score [13]	z-score [14]	z-score [15]	z-score [16]	z-score [17]	z-score [18]	z-score [19]	z-score [20]
[N-]=[N+]=Nc1ccccc1[C@@H]1OC(c2ccc(OCCCO)cc2)=N[C@]1(CCS(=O)(=O)c1ccccc1)C(=O)N1CCOCC1	0.325 (inactive)	0.701	30.4 (active)	25.4 (active)	0.736 (inactive)	6.38 (inactive)	-0.444	-1.54 (inactive)	1.47 (inactive)	1.47	1.53	0.293	1.33	0.0503	-0.908	0.431	0.406 (inactive)	-0.746	-0.799	-0.549 (inactive)
COc1ccc(NN2C(C(O)c3ccc(OC)c(OCc4ccccc4)c3)C=CC3C(=O)N(C4CCCCC4)C(=O)C32)cc1 (stereo not given)	0.678 (inactive)	0.32	4.41 (inactive)	1.38 (inactive)	0.31 (inactive)	1 (inactive)	0.0173	-0.195 (inactive)	-1.96 (inactive)	-0.604	0.412	-0.714	0.337	-0.257	0.0417	0.348	0.353 (inactive)	0.0161	-1.33	0.817 (inactive)
N#Cc1ccc(NN2C(C(O)c3cccs3)C=CC3C(=O)N(c4ccccc4)C(=O)C32)cc1 (stereo not given)	-0.127 (inactive)	0.0262	5.65 (inactive)	-0.131 (inactive)	0.832 (inactive)	-0.741 (inactive)	0.578	-2.12 (inactive)	-5.34 (inactive)	-3.05	0.594	-0.327	1.01	-0.0964	-0.598	-0.307	-0.0937 (inactive)	0.49	-0.218	0.234 (inactive)
COc1cc2c(cc1OC)CN(C(=O)[C@@H]1[C@H]3C(=O)O[C@H](c4ccccc4)[C@H](c4ccccc4)N3[C@H](c3ccccc3OCCO)[C@@]13C(=O)Nc1ccc(C#CCNC(N)=O)cc13)CC2	0.97 (inactive)	0.882	1.14 (inactive)	-0.45 (inactive)	0.333 (inactive)	-2.15 (inactive)	3.09	1.24 (inactive)	0.964 (inactive)	-0.0555	1.12	1.62	0.871	0.52	0.625	-1.74	1.63 (inactive)	-0.423	-0.322	-0.532 (inactive)
[N-]=[N+]=NCc1ccccc1C[C@]1(C(=O)O)N=C(c2ccc(OCCCO)cc2)O[C@H]1c1ccccc1CN=[N+]=[N-]	-0.813 (inactive)	0.222	21.5 (active)	3.96 (inactive)	0.649 (inactive)	0.321 (inactive)	-0.591	-0.331 (inactive)	1.11 (inactive)	2.29	-0.437	0.368	-0.302	-0.966	-1.53	-2.38	-1.4 (inactive)	-0.789	0.432	1.17 (inactive)
COCCOC(=O)N1C(=O)[C@@]2(c3cc(C#CCCO)ccc31)[C@H](c1ccccc1OCCO)N1[C@H](c3ccccc3)[C@H](c3ccccc3)OC(=O)[C@H]1[C@@H]2C(=O)N1CCN(c2ncccn2)CC1	-0.33 (inactive)	0.85	2.52 (inactive)	1.32 (inactive)	-0.293 (inactive)	0.708 (inactive)	-0.262	1.22 (inactive)	1.05 (inactive)	1.16	-0.442	-0.692	0.0682	-0.448	-0.0718	0.609	0.188 (inactive)	-0.0523	-1.1	-0.467 (inactive)
CCOc1cc(C(O)C2C=CC3C(=O)N(c4ccccc4)C(=O)C3N2Nc2ccc([N+](=O)[O-])cc2)ccc1O (stereo not given)	-1.48 (inactive)	-0.0011	14.3 (active)	1.52 (inactive)	0.839 (inactive)	0.557 (inactive)	-0.77	-3.36 (inactive)	-4.89 (inactive)	-4.11	-0.499	-0.742	-0.527	0.162	-0.223	-2.36	-2.03 (inactive)	-0.459	-0.908	-0.373 (inactive)
CCOC(=O)C1=CCC(C(C)(C)C)N(S(=O)(=O)c2ccc(C)cc2)C1 (stereo not given)	-1.32 (inactive)	0.0494	1.53 (inactive)	0.768 (inactive)	0.281 (inactive)	0.289 (inactive)	-0.693	-0.124 (inactive)	-1.21 (inactive)	0.194	-0.723	-0.194	-0.157	-2.31	-1.28	-1	0.161 (inactive)	-0.1	-0.562	0.613 (inactive)
O=C1O[C@H](c2ccccc2)[C@H](c2ccccc2)N2[C@H]1[C@@H](C(=O)NC[C@H](O)c1ccccc1)[C@]1(C(=O)Nc3ccc(C#CCCO)cc31)[C@H]2c1ccc(O)cc1	0.39 (inactive)	-0.293	0.211 (inactive)	-0.709 (inactive)	-0.317 (inactive)	-1.23 (inactive)	1.21	-0.687 (inactive)	0.0169 (inactive)	-3.93	0.102	1.09	-0.975	0.245	-0.155	-0.72	0.0782 (inactive)	0.626	0.000313	0.024 (inactive)
